# Pf growth 48h: P. falciparum growth inhibition at 48 hours (one generation); P. falciparum luciferase growth in erythrocytes, 48 h; Potency, µM (top dose mostly 28.7 µM), inactives show top-dose activity change, negative = inhibition, hits mostly inhibitors; 5.9% of 310,000 active; note: % is set by controls: 0 for no effect and ±100 for the full control effect
#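 Luciferase-expressing P. falciparum in infected erythrocytes (2% hematocrit, 0.1% parasitemia final) in RPMI 1640/0.5% Albumax were exposed to compound for 48 hours at 37 C, 5% CO2; growth read as luminescence.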
# Sm TGR block: blocks Schistosoma mansoni thioredoxin glutathione reductase; 3% of 360,000 active; AID 485364; purified TGR, DTNB reduction, TNB absorbance 405 nm; Potency, µM (doses to about 114 µM), inactives show top-dose activity change, negative = inhibition, usual class: inhibitors; note: % is set by controls: 0 for no effect and ±100 for the full control effect; nearly all actives have a fitted effect of over 60% in size
#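 First, TGR (20 nM dispensed) and NADPH were mixed with compound. Second, a 15 min room-temperature incubation followed. Third, further NADPH and then DTNB were added to start the reaction. Finally, TNB absorbance was monitored kinetically.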
# SARS PLpro yeast: SARS-CoV PLP inhibition in yeast. S. cerevisiae expressing SARS-CoV PLpro, growth rescue. 0.19% of 330,000 active. Potency, µM (titrated, usually from 32.9 µM), inactives show at the top dose activity, positive = growth rescue, most hits filed as activators; calls by dose curve; note: 0% is about no effect; nearly all actives have a fitted effect of over 55% in size
# Pf growth 96h: P. falciparum growth inhibition at 96 hours | P. falciparum luciferase reporter growth, 96 h | Potency, µM (series often up to 28.7 µM), for the others: at the highest dose activity change, negative = inhibition, hits mostly inhibitors | 6.9% of 320,000 active | AID 504834; note: % is set by controls: 0 for no effect and ±100 for the full control effect
#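 Cell-based qHTS: luciferase-tagged P. falciparum in erythrocytes (2% hematocrit, 0.05% parasitemia final) incubated with compounds for 96 hours, 37 C, 5% CO2; luciferase detection reagent then added and luminescence measured.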
# The depositor's hits bear a star; ? = inconclusive; nt = not tested or not shown; [ ] = dose if it differs, or a comment. A selection: hits, their analogues and other compounds. The true share with any hit is near 12%. Unless noted, calls come from the whole dose curve; as a rule, active = well fitted curve in the direction sought with a large enough effect; inconclusive = small, poorly fitted or top-dose-only effect, or another doubt; inactive = no such curve, though single readings can be large; an effect the other way counts as inactive or inconclusive. Potency is the fitted concentration of half-maximal effect.
SMILES,Pf growth 48h,Sm TGR block,SARS PLpro yeast,Pf growth 96h
CCOC(=O)c1cc2c(=O)n3ccccc3nc2n(C(C)C)c1=NC(=O)c1ccco1,-8%,-12%,-5%,?
COc1ccc(CN2CCN(CCCc3ccccc3)C(CCO)C2)c(O)c1 (configuration not stated),?,?,3%,2.9µM*
Cc1cc(C)nc(SCC(=O)NN=Cc2ccc(C)o2)n1,nt,nt,0%,nt
CCCc1ccc(-c2cc(C(=O)N/N=C/c3ccc([N+](=O)[O-])o3)c3ccccc3n2)cc1,nt,-11%,6%[6.58 µM],1.7µM*
COc1ccc(/C=C/C(=O)OCC(=O)Nc2cccc(S(=O)(=O)NC3=NCCCCC3)c2)cc1,nt,nt,-12%,nt
N#CCCn1nc(-c2ccc(Cl)cc2)cc1Nc1ccccc1NC(=O)C(F)(F)F,-7%,-1%,-8%,12µM*
COc1cccc(-n2cc3c(=O)n(C)c(=O)n(C)c3c2)c1,-82%,45µM*,-1%,12%[5.75 µM]
CCN1CCN(C(=S)Nc2ccc3nc(N4CCN(C)CC4)cc(C)c3c2)CC1,?,7%,7%,37%
COc1ccccc1N1CCN(C(=O)CC(NC(=O)c2ccccc2Cl)c2ccccc2)CC1 (configuration not stated),?,-5%,-1%,?
CCCc1nc2ccccc2c(C(=O)OCC(=O)N2CCc3ccccc32)c1CC,?,6%,-4%,8.3µM*
COc1ccccc1-c1nc2c(c(SCC(=O)Nc3ccccc3F)n1)Cc1c(CO)cnc(C)c1O2,nt,-14%,nt,nt
O=[N+]([O-])c1cccc(/C=N/n2cnnc2)c1O,17%,-11%,-39%,250%
CCN(CC)c1ccc(/C=N/NC(=O)c2ccoc2C)c(O)c1,1.3µM*,18%,15%,?
COc1ccccc1-c1cc(C(=O)N/N=C/c2ccoc2)c2ccccc2n1,9.3µM*,0%,-3%,0%
COC(=O)CCC(=O)OC1(C)C(=O)C=C2C=C(C3CC3)N(CCCOC(C)C)C=C2C1=O (configuration not stated),10µM*,-27%,-3%,1.9µM*
COc1ccc(CCN2C(=O)c3cccc4c(C(=O)N5CCCCC5)ccc(c34)C2=O)cc1OC,?,-1%,-13%,8.3µM*
CCOc1cc(/C=N/O)ccc1OCc1ccc(F)cc1,26%,-12%,-13%,3.7µM*
Cc1ccc(OCC(=O)NCCCNC(=O)c2ccc(C)nc2)cc1,-9%,-4%,-3%,1%
CC(=O)n1cc(N(C(=O)CCl)c2ccc(C)cc2)c2ccccc21,?,0.71µM*,-2%,?
Cc1nnc2ccc(-c3cccc(NS(=O)(=O)c4ccccc4Cl)c3)nn12,12µM*,1%,-2%,?
COc1ccc(/C=C2\CCn3c2nc2cc(C(=O)O)ccc2c3=O)cc1O,-7%,-4%,16%,13µM*
CCC(C)NC(=O)Cn1c(=O)n(CCCC(=O)NCc2ccc(C)cc2)c(=O)c2ccccc21 (configuration not stated),nt,-1%,nt,nt
COc1cccc(C(=O)C(C#N)=C(SC)SC)c1,?,13µM*,1%,?
COC(=O)C(Cc1ccc(O)cc1)NC(=O)C1CCN(S(=O)(=O)c2ccc(C)cc2)CC1 (configuration not stated),0%,5%,-1%,5%
Cc1ccc(Cl)cc1NC(=O)C[n+]1ccc(Cc2ccc([N+](=O)[O-])cc2)cc1,?,2%,2%,1.9µM*
SMILES,Pf growth 48h,Sm TGR block,SARS PLpro yeast,Pf growth 96h
CCc1cc2cc(C(=O)Nc3ccc(F)cc3)sc2s1,-2%,-2%,3%,0.41µM*
O=C(COC(=O)c1cc(=O)[nH]c2ccccc12)NCc1ccc(Cl)cc1,?,-28%,-1%,?
O=C(CCC1CCN(Cc2ccc(Cl)cc2)CC1)NC1CC1,-11%,18%,4%,1µM*
Cc1ccccc1CSc1nc2cccnc2n1Cc1ccc(C(=O)NCCc2cccs2)cc1,nt,5%,nt,nt
O=C1C=C(O)c2cccc3cccc1c23,4%,5%,-2%,?
CN1C[C@@H]2C(c3ccc(Cl)nc3)C3(c4ccc(C#N)cc4)CC2(C3)[C@H]1c1ccccc1 (some centres not stated),?,-20%,0%,?
C=CCN(c1ccccc1C(=O)NCC(=O)O)S(=O)(=O)c1ccc(C)cc1,17%,4%,1%,5%
Cc1c(OC(C)C(=O)NCc2ccncc2)ccc2c3c(c(=O)oc12)CCC3 (configuration not stated),?,-2%,-7%,9.3µM*
COc1ccc(C(=O)c2c3ccc([N+](=O)[O-])cc3[n+]([O-])n2CCCC(N)=O)cc1,?,?,4%,?
COc1ccc(-c2cc(C(F)(F)F)nc(SCCC(=O)NCc3ccccc3)n2)cc1,15µM*,-8%,14%,nt
COc1ccc(Nc2cc(C)nc3ncnn23)cc1Cl,?,3%,-8%,?
Cc1ccc(CCNC(=O)Cn2ncc3c([nH]c4ccc(C)cc43)c2=O)cc1,nt,28%,nt,nt
Cc1ccc(C(=O)/C=C/C(=O)O)cc1,-18%,2.5µM*,-34%,?
CCOC(=O)C1CCN(Cc2ccc(OC)c(OCc3ccccc3)c2)CC1,30%,0%,-3%,12µM*
CCCCOC(=O)c1ccc(NC(=O)c2csnn2)cc1,nt,-8%,nt,nt
CCOC(=O)C1=NNC(C(=O)c2ccccc2)C1c1ccc(C)cc1 (configuration not stated),1.7µM*,3%,0%,2.1µM*
Cc1ccc(-n2ncc3c2CCCC3NC(=O)CCCN2CCCCC2=O)cc1C (configuration not stated),-6%,1%,1%,13µM*
Clc1ccc(N/N=C/c2cccnc2)cc1,-15%,-17%,-65%,?
CCOc1cc(C(=O)NC(C)CC)cc(OCC)c1OCC (configuration not stated),0%,1%,11%,-4%
O=C(Nc1ccc2c(c1)OCCO2)c1ccc(Br)c(S(=O)(=O)N2CCOCC2)c1,2.3µM*,12%,1%,-20%
CCOC(=O)/C=C/C(=O)OCC(=O)N1CCN(C(=O)c2ccco2)CC1,40%,32µM*,1%,1%
O=C(Cn1c(=O)nc(-c2ccccc2)c2cc(Cl)ccc21)NCCCc1ccccc1,nt,-8%,nt,nt
O=C(CCl)Nc1ncc(S(=O)(=O)c2ccc([N+](=O)[O-])cc2)s1,nt,nt,0%,nt
CCCCCn1cc2c(c1-c1ccccc1Br)c(=O)n(C)c(=O)n2C,nt,-7%,nt,nt
COc1ccc(NC2=CC(c3ccc(OC)c(OC)c3)N(c3ccc(OC)cc3)C2=O)cc1 (configuration not stated),?,-32%,?,?
